Conditions in all cases: mRNA level, 48 h; actives raise or lower the signal
Read-out in experiment [1]: Early growth response protein 1 (EGR1) transcription factor, EGR1 (gene 1958)
Briefly: LTEA_HepaRG_EGR1: Life Technologies and Expression Analysis (LTEA) Assay for Early growth response protein 1 (EGR1) transcription factor using HepaRG (AID 2283490). An outline of the steps: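 Read-out is EGR1 mRNA level by qRT-PCR, normalized to three housekeeping genes and analysed for gain or loss of signal against 0.5% DMSO. Source cells: human HepaRG, treated 48 h at up to 100 uM in half-log dilutions.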

Read-out in experiment [2]: Ezrin (EZR), EZR (gene 7430)
Put plainly: LTEA_HepaRG_EZR: Life Technologies and Expression Analysis (LTEA) Assay for Ezrin (EZR) using HepaRG (AID 2283491). A digest of the protocol:
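HepaRG, 48 h chemical exposure, 8-pt half-log series from 100 uM, 0.5% DMSO vehicle, duplicates. Read-out: EZR mRNA by TaqMan qRT-PCR (Fluidigm array), housekeeping-normalized; bidirectional curve fit vs DMSO baseline.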

Read-out in experiment [3]: Cytochrome P450 3A7 (Homo sapiens) (UniProt P24462)
Briefly: LTEA_HepaRG_CYP3A7: Life Technologies and Expression Analysis (LTEA) Assay for CYP3A7 using HepaRG (AID 2283492). A digest of the protocol:
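Differentiated HepaRG cells in serum-free induction medium exposed 48 h in duplicate to 8-point half-log series from 100 uM top in 0.5% DMSO. CYP3A7 mRNA by qRT-PCR, normalized to ACTB/GAPDH/POLR2A, bidirectional fit versus DMSO.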

Read-out in the next experiment: CYP3A5 (gene 1577)
Put plainly: LTEA_HepaRG_CYP3A5: Life Technologies and Expression Analysis (LTEA) Assay for CYP3A5 using HepaRG (AID 2283493). A digest of the protocol:
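HepaRG plated 48 h, switched to serum-free induction medium, chemicals added 48 h (max 100 uM, half-log, 0.5% DMSO). RNA isolated; CYP3A5 by TaqMan qRT-PCR. Gain/loss vs DMSO.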

Read-out in experiment [4]: Fatty Acid-Binding Protein 1 (FABP1), FABP1 (gene 2168)
Put plainly: LTEA_HepaRG_FABP1: Life Technologies and Expression Analysis (LTEA) Assay for Fatty Acid-Binding Protein 1 (FABP1) using HepaRG (AID 2283494). A digest of the protocol: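 HepaRG, 48 h post-plating switched to serum-free induction medium, then dosed 48 h (duplicate, 8 pts, ≤100 uM, 0.5% DMSO). RNA → Fluidigm TaqMan qRT-PCR, FABP1 normed to ACTB/GAPDH/POLR2A. Bidirectional curve fit vs DMSO.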

Read-out in experiment [5]: Cytochrome P450 4A22 (Homo sapiens) (UniProt Q5TCH4)
Briefly: LTEA_HepaRG_CYP4A22: Life Technologies and Expression Analysis (LTEA) Assay for Cytochrome P450 4A22 (CYP4A22) using HepaRG (AID 2283495). An outline of the steps: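 Differentiated HepaRG cells in serum-free induction medium exposed 48 h in duplicate to eight half-log concentrations up to 100 uM in 0.5% DMSO. CYP4A22 mRNA quantified by TaqMan qRT-PCR, normalized to ACTB, GAPDH and POLR2A; bidirectional fit versus DMSO.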

Read-out in experiment [6]: Cytochrome P450 7A1 (Homo sapiens) (UniProt P22680)
Put plainly: LTEA_HepaRG_CYP7A1: Life Technologies and Expression Analysis (LTEA) Assay for Cytochrome P450 7A1 (CYP7A1) using HepaRG (AID 2283496). A digest of the protocol: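 HepaRG cells plated 48 h, then switched to serum-free induction medium and exposed in duplicate for 48 h to 8-point half-log series from 100 uM in 0.5% DMSO. CYP7A1 mRNA by qRT-PCR (TaqMan), normalized to ACTB/GAPDH/POLR2A; bidirectional fit versus DMSO.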

Read-out in experiment [7]: Glutathione S-Transferase (GSTA2), GSTA2 (gene 2939)
Briefly: LTEA_HepaRG_GSTA2: Life Technologies and Expression Analysis (LTEA) Assay for Glutathione S-Transferase (GSTA2) using HepaRG (AID 2283497). A digest of the protocol:
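HepaRG, 48 h dosing, 8-pt half-log CRC from 100 uM, 0.5% DMSO vehicle, n=2; RNA → Fluidigm TaqMan qRT-PCR; GSTA2 vs ACTB/GAPDH/POLR2A; gain/loss fit vs DMSO.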

Read-out in experiment [8]: Glutamate-cysteine ligase catalytic (GCLC), GCLC (gene 2729)
Put plainly: LTEA_HepaRG_GCLC: Life Technologies and Expression Analysis (LTEA) Assay for Glutamate-cysteine ligase catalytic (GCLC) using HepaRG (AID 2283498). A digest of the protocol: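 Read-out is GCLC transcript level by Fluidigm-based TaqMan qRT-PCR, normalized to three housekeeping genes and fitted in both directions relative to 0.5% DMSO. Human HepaRG cells received chemicals for 48 h, up to 100 uM.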

Read-out in experiment [9]: growth arrest and DNA damage 45 (GADD45G), GADD45G (gene 10912)
Briefly: LTEA_HepaRG_GADD45G: Life Technologies and Expression Analysis (LTEA) Assay for growth arrest and DNA damage 45 (GADD45G) using HepaRG (AID 2283499). A digest of the protocol: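 Differentiated human HepaRG cells, 48 h post-plating, exposed 48 h in serum-free induction medium to 8 half-log concentrations (top 100 uM, 0.5% DMSO) in duplicate. GADD45G mRNA measured by Fluidigm TaqMan qRT-PCR, normalized to ACTB, GAPDH, POLR2A; bidirectional fit versus DMSO.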

Read-out in experiment [10]: Glutamate-cysteine ligase regulatory (GCLM), GCLM (gene 2730)
Put plainly: LTEA_HepaRG_GCLM: Life Technologies and Expression Analysis (LTEA) Assay for Glutamate-cysteine ligase regulatory (GCLM) using HepaRG (AID 2283500). A digest of the protocol:
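Cells were plated, cultured 48 h, switched to serum-free induction medium, then dosed in duplicate for 48 h at eight half-log concentrations up to 100 uM. RNA was then profiled by qRT-PCR; gain or loss versus DMSO was fitted.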

Read-out in experiment [11]: Glutathione S-transferase M3 (GSTM3), GSTM3 (gene 2947)
Put plainly: LTEA_HepaRG_GSTM3: Life Technologies and Expression Analysis (LTEA) Assay for Glutathione S-transferase M3 (GSTM3) using HepaRG (AID 2283501). An outline of the steps: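 Differentiated human HepaRG cells were exposed in duplicate for 48 h in serum-free induction medium, 8 points from 100 uM top in half-log steps, 0.5% DMSO. GSTM3 mRNA was measured by TaqMan qRT-PCR, normalized to ACTB, GAPDH and POLR2A; bidirectional fit versus DMSO.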

Read-out in experiment [12]: Hypoxia-inducible factor 1-alpha (Homo sapiens) (UniProt Q16665)
Put plainly: LTEA_HepaRG_HIF1A: Life Technologies and Expression Analysis (LTEA) Assay for Hypoxia-inducible factor 1 (HIF1A) Trancription factor using HepaRG (AID 2283503). An outline of the steps:
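Differentiated HepaRG cells in serum-free induction medium exposed 48 h, in duplicate, to 8-point half-log series from 100 uM in 0.5% DMSO. HIF1A mRNA measured by TaqMan qRT-PCR, normalized to ACTB/GAPDH/POLR2A, fitted bidirectionally versus DMSO.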

Read-out in experiment [13]: 3-Hydroxy-3-Methylglutaryl-CoA Synthase 2 (HMGCS2), HMGCS2 (gene 3158)
Briefly: LTEA_HepaRG_HMGCS2: Life Technologies and Expression Analysis (LTEA) Assay for 3-Hydroxy-3-Methylglutaryl-CoA Synthase 2 (HMGCS2) using HepaRG (AID 2283504). An outline of the steps:
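Human HepaRG cells in serum-free induction medium were exposed in duplicate for 48 h to 8-point half-log series from 100 uM top in 0.5% DMSO. HMGCS2 mRNA measured by TaqMan qRT-PCR, normalised to ACTB, GAPDH, POLR2A; bidirectional fit versus DMSO.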

Read-out in the next experiment: HGF (gene 3082)
Put plainly: LTEA_HepaRG_HGF: Life Technologies and Expression Analysis (LTEA) Assay for Hepatocyte Growth Facto (HGF) using HepaRG (AID 2283505). A digest of the protocol: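 Differentiated HepaRG cells in serum-free induction medium exposed 48 h in duplicate, 8 half-log concentrations from 100 uM in 0.5% DMSO. HGF mRNA by qRT-PCR, normalised to ACTB, GAPDH, POLR2A; bidirectional fitting.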

Read-out in experiment [14]: Insulin Like Growth Factor 1 (IGF1), IGF1 (gene 3479)
Briefly: LTEA_HepaRG_IGF1: Life Technologies and Expression Analysis (LTEA) Assay for Insulin Like Growth Factor 1 (IGF1) using HepaRG (AID 2283506). A digest of the protocol:
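HepaRG, plated 48 h, then switched to serum-free induction media; test chemical 8-pt half-log from 100 uM (0.5% DMSO), duplicate, 48 h. Lysis in RLT, TaqMan qRT-PCR, norm. ACTB/GAPDH/POLR2A. Bidirectional fit vs DMSO.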

Read-out in experiment [15]: Intercellular Adhesion Molecule 1 (ICAM1), ICAM1 (gene 3383)
Briefly: LTEA_HepaRG_ICAM1: Life Technologies and Expression Analysis (LTEA) Assay for Intercellular Adhesion Molecule 1 (ICAM1) using HepaRG (AID 2283507). A digest of the protocol:
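Differentiated human HepaRG cells in serum-free induction medium exposed 48 h in duplicate to 8 half-log concentrations (top 100 uM, 0.5% DMSO). ICAM1 mRNA quantified by TaqMan qRT-PCR, normalized to ACTB, GAPDH and POLR2A; bidirectional fitting versus DMSO.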

Read-out in experiment [16]: Insulin-like growth factor-binding protein 1 (IGFBP1), IGFBP1 (gene 3484)
Briefly: LTEA_HepaRG_IGFBP1: Life Technologies and Expression Analysis (LTEA) Assay for Insulin-like growth factor-binding protein 1 (IGFBP1) using HepaRG (AID 2283508). An outline of the steps:
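HepaRG cells, plated 48 h then switched to serum-free induction medium, exposed in duplicate for 48 h to 8-point half-log series from 100 uM in 0.5% DMSO. mRNA measured by qRT-PCR, normalized to ACTB/GAPDH/POLR2A; bidirectional fit versus DMSO.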

Read-out in experiment [17]: Interleukin 6 (IL6), IL6 (gene 3569)
Briefly: LTEA_HepaRG_IL6: Life Technologies and Expression Analysis (LTEA) Assay for Interleukin 6 (IL6) using HepaRG (AID 2283509). An outline of the steps:
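HepaRG, ~100,000 cells/well, 48 h pre-culture; serum-free induction medium; cmpd 8-pt half-log from 100 uM, 0.5% DMSO, duplicate, 48 h. Lysis in RLT, TaqMan qRT-PCR; gain or loss vs DMSO.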

Read-out in experiment [18]: Heat shock 70 kDa protein 1 (HSPA1A), gene 3303
Briefly: LTEA_HepaRG_HSPA1A: Life Technologies and Expression Analysis (LTEA) Assay for Heat shock 70 kDa protein 1 (HSPA1A) using HepaRG (AID 2283502). An outline of the steps:
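Readout is HSPA1A transcript level by microfluidic qRT-PCR, normalized to three housekeeping genes and analysed for gain or loss of signal relative to 0.5% DMSO. Human HepaRG cultures received test chemicals for 48 h at up to 100 uM.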

The structures appear in SMILES notation. Active and inactive are the calls of the source. The calls were made as follows: active = hit-call score of the fitted dose curve at least 0.9, where 1 is the maximum; inactive = score below 0.9.

Hypoxia-inducible factor 1-alpha (Homo sapiens), sequence (Q16665 whole entry, looked up): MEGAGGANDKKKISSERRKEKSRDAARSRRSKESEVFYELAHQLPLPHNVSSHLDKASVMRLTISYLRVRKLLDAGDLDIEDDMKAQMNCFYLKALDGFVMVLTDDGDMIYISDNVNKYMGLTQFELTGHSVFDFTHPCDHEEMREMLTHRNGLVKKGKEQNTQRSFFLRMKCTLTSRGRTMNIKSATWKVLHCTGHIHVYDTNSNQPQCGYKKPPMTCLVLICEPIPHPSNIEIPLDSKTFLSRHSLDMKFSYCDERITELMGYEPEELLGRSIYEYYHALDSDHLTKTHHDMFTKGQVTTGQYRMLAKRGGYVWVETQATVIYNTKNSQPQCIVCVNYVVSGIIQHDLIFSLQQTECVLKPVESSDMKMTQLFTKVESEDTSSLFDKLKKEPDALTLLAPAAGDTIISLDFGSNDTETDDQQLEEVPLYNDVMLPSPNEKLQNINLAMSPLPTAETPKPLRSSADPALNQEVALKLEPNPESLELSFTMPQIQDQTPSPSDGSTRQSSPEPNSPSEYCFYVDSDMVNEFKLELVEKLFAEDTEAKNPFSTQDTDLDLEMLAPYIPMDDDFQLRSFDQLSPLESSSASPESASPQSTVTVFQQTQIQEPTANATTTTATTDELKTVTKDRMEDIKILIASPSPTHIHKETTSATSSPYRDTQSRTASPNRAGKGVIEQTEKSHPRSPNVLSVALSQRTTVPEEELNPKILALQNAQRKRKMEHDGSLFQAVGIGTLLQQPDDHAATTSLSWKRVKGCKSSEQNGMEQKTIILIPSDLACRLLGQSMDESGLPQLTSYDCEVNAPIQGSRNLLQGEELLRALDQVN
Cytochrome P450 3A7 (Homo sapiens), sequence (P24462 whole entry, looked up): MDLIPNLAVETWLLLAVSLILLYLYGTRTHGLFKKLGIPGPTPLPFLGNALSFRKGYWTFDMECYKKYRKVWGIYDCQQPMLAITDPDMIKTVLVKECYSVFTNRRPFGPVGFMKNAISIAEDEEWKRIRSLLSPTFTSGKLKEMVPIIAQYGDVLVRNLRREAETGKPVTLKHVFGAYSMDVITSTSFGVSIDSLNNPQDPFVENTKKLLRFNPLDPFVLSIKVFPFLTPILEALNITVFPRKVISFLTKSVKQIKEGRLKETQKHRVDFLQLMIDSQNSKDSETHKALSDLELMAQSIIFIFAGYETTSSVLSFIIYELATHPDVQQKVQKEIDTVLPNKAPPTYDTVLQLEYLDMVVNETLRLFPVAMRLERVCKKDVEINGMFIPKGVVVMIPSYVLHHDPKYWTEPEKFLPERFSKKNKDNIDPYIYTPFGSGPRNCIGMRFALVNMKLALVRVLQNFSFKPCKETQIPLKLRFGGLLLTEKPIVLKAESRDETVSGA

The AC50 is the concentration giving half of the maximal activity seen. For `Cc1nc(N(C)C)nc(OC(=O)N(C)C)c1C`, the call (in experiment [1]; in experiment [2]; with CYP3A5 (gene 1577); in experiment [4]; in experiment [5]; in experiment [6]) was inactive. In addition, the call in experiment [7], in experiment [8], in experiment [9], in experiment [10], in experiment [11] and in experiment [12] was inactive. Moreover, the result (in experiment [13]; with HGF (gene 3082); in experiment [14]; in experiment [15]; in experiment [16]; in experiment [17]) was inactive. The AC50 in [3] was 19.9 µM (active).
On to `CN=C=S`, for which the compound was classed as inactive (in [1]; in [2]; in experiment [3]; with CYP3A5 (gene 1577); in experiment [4]; in experiment [5]). In addition, the call in experiment [6], in experiment [7], in experiment [8], in experiment [9], in experiment [10] and in experiment [11] was inactive. Moreover, the outcome (in experiment [18]; in experiment [12]; in experiment [13]; in the experiment with HGF (gene 3082); in experiment [14]; in experiment [15]) was inactive. The compound was classed as inactive in [16] and in [17].
Turning to `CC1(C)C(C=C(Cl)Cl)C1C(=O)OC(C#N)c1cccc(Oc2ccccc2)c1` (centres undefined), the result (in experiment [1]; in [2]; in experiment [3]; with CYP3A5 (gene 1577); in experiment [4]; in experiment [5]) was inactive. For the same compound, the outcome in experiment [7], in experiment [8], in experiment [9], in experiment [10], in experiment [11] and in experiment [18] was inactive. For the same compound, the call (in experiment [12]; in [13]; with HGF (gene 3082); in experiment [15]; in [16]; in experiment [17]) was inactive. For the same compound, the AC50 was 13.9 µM (active) in experiment [6] and 50 µM (active) in [14].

(Values after PubChem BioAssay (EPA / NIEHS).)
